The supplement of paper PMC12645437, “Orthogonal IMiD-Degron Pairs Induce Selective Protein Degradation in Cells” (ACS Chemical Biology, 2025)
In all, about 8,300 sequences were measured (“log2 fold change of degron read counts, EGFP-low vs EGFP+ sorted cells (limma voom), compound-induced degradation”: median about -1.1, highest 2% from about 3.2 on). This is one part of a sample in which the highest values are shown more often than they occur.

T1: CRBN, Q96SW2
T1 chain: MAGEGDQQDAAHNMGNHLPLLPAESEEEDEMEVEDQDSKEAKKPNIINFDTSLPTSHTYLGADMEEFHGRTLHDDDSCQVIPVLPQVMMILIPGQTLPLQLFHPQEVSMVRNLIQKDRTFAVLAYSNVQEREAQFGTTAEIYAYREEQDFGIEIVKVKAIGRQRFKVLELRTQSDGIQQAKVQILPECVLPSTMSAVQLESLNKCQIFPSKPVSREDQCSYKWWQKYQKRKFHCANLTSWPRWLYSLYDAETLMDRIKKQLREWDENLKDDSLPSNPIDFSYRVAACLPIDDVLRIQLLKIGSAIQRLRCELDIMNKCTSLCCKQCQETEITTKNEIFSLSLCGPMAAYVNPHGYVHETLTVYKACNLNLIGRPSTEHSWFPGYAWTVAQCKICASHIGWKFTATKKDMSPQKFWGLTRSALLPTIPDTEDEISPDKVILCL


Molecular target: T1, CRBN, Q96SW2
Experiment: log2 fold change of degron read counts, EGFP-low vs EGFP+ sorted cells (limma voom), compound-induced degradation; higher = more compound-induced degradation of the degron-EGFP fusion; degrons are variants of IKZF1/3 zinc finger 2; compound dose not given here
Settings: Jurkat, 18 h
[1] = compound: compound 19 (5-tert-butyl-thalidomide)
[2] = compound: compound 22 (5-morpholino-thalidomide)
[3] = compound: compound 33 (diphenyl IMiD analogue)
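Also: pooled lentiviral library of zinc finger degron-EGFP fusions in mCherry-positive Jurkat cells, FACS-sorted after compound exposure, with degron abundance counted by next-generation sequencing.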

| Sequence | log2 fold change of degron read counts [1] | log2 fold change of degron read counts [2] | log2 fold change of degron read counts [3] | log2 fold change of degron read counts (compound: thalidomide) |
| --- | --- | --- | --- | --- |
| FWCEICGAYFTQKGNLLRHIKL [46F_47W_49E_50I_52G_53A_54Y_55F_67L_, Q9UKT9] | 3.24 | 2.92 | 1.88 | 0.14 |
| FICEICGAYFTQKGNLLRHIKL [46F_47I_49E_50I_52G_53A_54Y_55F_67L_, Q9UKT9] | -0.272 | 1.41 | 2.34 | 2.12 |
| FGCEICGAYFTQKGNLLRHIKL [46F_47G_49E_50I_52G_53A_54Y_55F_67L_, Q9UKT9] | 1.74 | 0.231 | 2.58 | 0.883 |
| FRCEICGAYFTQKGNLLRHIKL [46F_47R_49E_50I_52G_53A_54Y_55F_67L_, Q9UKT9] | -0.965 | -0.721 | 0.747 | 1.98 |
| FYCEICGAYFTQKGNLLRHIKL [46F_47Y_49E_50I_52G_53A_54Y_55F_67L_, Q9UKT9] | 3.25 | 2.89 | 2.12 | 0.307 |
| FACEICGAYFTQKGNLLRHIKL [46F_47A_49E_50I_52G_53A_54Y_55F_67L_, Q9UKT9] | 3.17 | 1.39 | 0.71 | 0.202 |
| FHCDQCGACFTQKGNLLRHIKL [46F_47H_49D_50Q_52G_53A_54C_55F_67L_, Q9UKT9] | -1.69 | -1.96 | -2.17 | -2.89 |
| FICPICGAIFTQKGNLLRHIKL [46F_47I_49P_50I_52G_53A_54I_55F_67L_, Q9UKT9] | -1.09 | 0.608 | 1.82 | 1.64 |
| FICPICGRHFTQKGNLLRHIKL [46F_47I_49P_50I_52G_53R_54H_55F_67L_, Q9UKT9] | -1.55 | -0.572 | -0.548 | 0.569 |
| FYCDVCGATFTQKGNLLRHIKL [46F_47Y_49D_50V_52G_53A_54T_55F_67L_, Q9UKT9] | 2.06 | 2.82 | 0.691 | -1.49 |
| FRCEVCGARFTQKGNLLRHIKL [46F_47R_49E_50V_52G_53A_54R_55F_67L_, Q9UKT9] | -1.49 | -2.37 | -0.456 | 0.516 |
| FTCEVCGALFTQKGNLLRHIKL [46F_47T_49E_50V_52G_53A_54L_55F_67L_, Q9UKT9] | -0.893 | -0.862 | 0.362 | 0.612 |
| FTCEVCGARFTQKGNLLRHIKL [46F_47T_49E_50V_52G_53A_54R_55F_67L_, Q9UKT9] | 1.77 | 3.04 | 1.75 | 3.26 |
| FSCEVCGARFTQKGNLLRHIKL [46F_47S_49E_50V_52G_53A_54R_55F_67L_, Q9UKT9] | 3.53 | 2.6 | 0.369 | 2.08 |
| FHCEVCGARFTQKGNLLRHIKL [46F_47H_49E_50V_52G_53A_54R_55F_67L_, Q9UKT9] | 2.39 | 2.38 | 0.473 | 0.568 |
| FTCNICGAGFTQKGNLLRHIKL [46F_47T_49N_50I_52G_53A_54G_55F_67L_, Q9UKT9] | 0.378 | 0.88 | 1.61 | 1.21 |
| FSCEICGAEFTQKGNLLRHIKL [46F_47S_49E_50I_52G_53A_54E_55F_67L_, Q9UKT9] | 1.69 | 0.708 | 0.218 | 0.0707 |
| FWCPICGAAFTQKGNLLRHIKL [46F_47W_49P_50I_52G_53A_54A_55F_67L_, Q9UKT9] | 3.12 | 3.3 | 2.33 | 1.2 |
| FHCPICGAAFTQKGNLLRHIKL [46F_47H_49P_50I_52G_53A_54A_55F_67L_, Q9UKT9] | 3.05 | 2.78 | 2.28 | 1.19 |
| FGCPICGAAFTQKGNLLRHIKL [46F_47G_49P_50I_52G_53A_54A_55F_67L_, Q9UKT9] | 3.57 | 2.61 | 2.88 | 1.63 |
| FVCPICGAAFTQKGNLLRHIKL [46F_47V_49P_50I_52G_53A_54A_55F_67L_, Q9UKT9] | 1.31 | 2.85 | 2.04 | 3.03 |
| FICPICGAAFTQKGNLLRHIKL [46F_47I_49P_50I_52G_53A_54A_55F_67L_, Q9UKT9] | 0.268 | 3.15 | 2.21 | 2.78 |
| FSCPICGAAFTQKGNLLRHIKL [46F_47S_49P_50I_52G_53A_54A_55F_67L_, Q9UKT9] | 3.12 | 2.69 | 2.7 | 2.11 |
| FQCPICGAAFTQKGNLLRHIKL [46F_47Q_49P_50I_52G_53A_54A_55F_67L_, Q9UKT9] | 2.65 | 3.13 | 2.56 | 3.53 |
| FRCPICGAAFTQKGNLLRHIKL [46F_47R_49P_50I_52G_53A_54A_55F_67L_, Q9UKT9] | 2.26 | 2.26 | 2.48 | 2.19 |
| FFCPICGAAFTQKGNLLRHIKL [46F_47F_49P_50I_52G_53A_54A_55F_67L_, Q9UKT9] | 3.15 | 3 | 2.18 | 1.33 |
| FNCPICGAAFTQKGNLLRHIKL [46F_47N_49P_50I_52G_53A_54A_55F_67L_, Q9UKT9] | 2.96 | 1.85 | 0.954 | 1.13 |
| FYCPICGAAFTQKGNLLRHIKL [46F_47Y_49P_50I_52G_53A_54A_55F_67L_, Q9UKT9] | 2.86 | 3.24 | 2.38 | 0.578 |
| FKCPICGAAFTQKGNLLRHIKL [46F_47K_49P_50I_52G_53A_54A_55F_67L_, Q9UKT9] | 2.04 | -0.319 | -1.26 | 1.01 |
